Data from ChEMBL document CHEMBL1157539, “Thousands of chemical starting points for antimalarial lead identification” (Nature, 2010).

Key:
Type in all cases: functional
Plasmodium falciparum [1] = assay: GSK_TCMDC: Inhibition of Plasmodium falciparum 3D7 in whole red blood cells, using parasite LDH activity as an index of growth. Test compounds present at 2uM
Plasmodium falciparum [2] = assay: GSK_TCMDC: Inhibition of Plasmodium falciparum Dd2 in whole red blood cells, using parasite LDH activity as an index of growth. Test compounds present at 2uM
HepG2 = assay: GSK_TCMDC: Percent inhibition of human HepG2 cell line. Test compounds present at 10uM.

Structure (SMILES) | Inhibition (Plasmodium falciparum [1]) [%] | Inhibition (Plasmodium falciparum [2]) [%] | Inhibition (HepG2) [%]
CCNC(=O)c1ccc(-n2nc(C)cc2-c2ccccc2)cc1 | 89 | 54 | 11
CC(C)CCNCc1ccc(OCc2cccc(C(=O)Nc3ccccc3)c2)c(I)c1.O=C(O)C(F)(F)F | 100 | 59 | 25
Cc1cccc2nc(-c3cccc(-c4ccc(NC(=O)Nc5cccc(C#N)c5)cc4)c3)[nH]c12 | 100 | 91 | 50
CC(=O)c1ccc(-c2cccc3c(CC(=O)Nc4ccc5nccc(N6CCN(C)CC6)c5c4)cccc23)cc1 | 100 | 96 | 3
CCCCCCCc1c2c(C)c(C(=O)OCC)nc-2cc2n1CC(C)=C2C.Cl | 89 | 10 | 11
CC1(C)N=C(N)N=C(N)N1OCCCc1ccccc1.Cl | 96 | 94 | 64
Cc1noc(C)c1-c1cccc(C(=O)NC2CCN(CCNC(=O)C(c3ccccc3)c3ccccc3)CC2)c1.O=C(O)C(F)(F)F | 85 | 74 | 27
CC(=O)Nc1ncc(C(=O)Nc2cccc(-c3ccc(-c4nc5ccccc5[nH]4)cc3)c2)s1 | 100 | 66 | 12
Cc1cc(OCCN2CCCCC2)ccc1NC(=O)c1cccc2c(=O)n(Cc3ccc(Cl)cc3)cnc12 | 88 | 56 | 100
Cc1ccc2c(OCCN3CCC(Cc4cc5c(cc4F)OCC(=O)N5)CC3)cc(F)cc2n1.Cl | 100 | 71 | 27
CC1(C)N=C(N)N=C(Nc2ccc(F)c(F)c2)N1.Cl | 91 | 1 | 59
CCCCNCc1ccc(-c2nc(CN(Cc3ccc(Cl)c(Cl)c3)S(=O)(=O)c3ccc(NC(C)=O)cc3)cs2)cc1.O=C(O)C(F)(F)F | 96 | 20 | 30
Cl.Nc1nc(N)c2c(ccc3nn(S(=O)(=O)N4CCCC4)cc32)n1 | 95 | 0 | 69
O=C(Nc1ccc(OC2CCN(Cc3ccccc3)CC2)c(Cl)c1)c1ccc(F)cc1.O=C(O)C(F)(F)F | 94 | 92 | 30
CC(Sc1nnc(-c2cccs2)[nH]1)C(=O)c1c[nH]c2ccccc12 (stereo not drawn) | 94 | 58 | 0
CN1CC[C@@H](Oc2cc(NC(=O)Nc3ccccc3Br)ccc2Cl)C1 | 100 | 6 | 26
O=c1cc(NCCCCNCc2cccc(C(F)(F)F)c2)[nH]c2ccccc12 | 94 | 34 | 13
Cl.c1ccc(CC2=NCCN2)cc1 [TOLAZOLINE HYDROCHLORIDE] | 94 | 0 | 3
CN1CCN(c2cc3c(cc2Cl)CCN3C(=O)Cc2ccc(Cl)c(NC(=O)Nc3cccc(C#N)c3)c2)CC1 | 99 | 40 | 0
Cc1cc(N2CCN(CC3CCCCC3)CC2)nc(Nc2ccc(Br)cc2)n1 | 91 | 16 | 0
COc1ccc2nccc(N(C)CC3(O)CCN(CC(O)c4ccc5c(c4)NC(=O)CS5)CC3)c2n1.Cl (stereo not drawn) | 100 | 0 | 1

Structure (SMILES) | Inhibition (Plasmodium falciparum [1]) [%] | Inhibition (Plasmodium falciparum [2]) [%] | Inhibition (HepG2) [%]
COc1cc(NC(=O)N2CCOC(CCN3CCC4(CCc5ccccc54)CC3)(c3ccc(Cl)c(Cl)c3)C2)cc(OC)c1OC (stereo not drawn) | 94 | 67 | 17
CC(C)c1ccc(NC(=O)c2cccc(CN3CCCN(CC4CCCCC4)CC3)c2)cc1.O=C(O)C(F)(F)F | 85 | 59 | 62
O=C(Cc1ccccn1)Nc1cccc(-c2cccc(-c3nc4cc(C(F)(F)F)ccc4[nH]3)c2)c1 | 95 | 22 | 26
O=C(Cc1cccc(Cl)c1)Nc1cccc(-c2c[nH]c3nc(Nc4ccccc4)ncc23)c1.O=C(O)C(F)(F)F | 99 | 70 | 5
Cc1noc(-c2ccc3c(c2)CCN(CCC2CCC(NC(=O)/C=C/c4ccc(F)cc4)CC2)CC3)n1.Cl (stereo not drawn) | 91 | 39 | 44
COc1ccc(OCc2ccccn2)c(C2CCN(CCCCNC(=O)c3ccc(NC(=O)c4ccc(Cl)cc4)cc3)CC2)c1.Cl | 98 | 71 | 18
Cc1ccc2[nH]cc(/C=C/C(=O)NC3CCC(CCN4CCc5ccc(C#N)cc5CC4)CC3)c2c1.Cl (stereo not drawn) | 93 | 49 | 11
COc1ccc(/C=C/C(=O)NCCCCCN2CCC(c3c[nH]c4ccccc34)CC2)cc1O | 91 | 1 | 9
Cc1cccc(Nc2nc(C)cc(N3CCCN(CC4CCCCC4)CC3)n2)c1 | 83 | 21 | 20
COc1cc(Cc2cnc(N)nc2N)ccc1OCc1cccc(Oc2ccccc2)c1 | 84 | 21 | 18
CC1(C)N=C(N)N=C(N)N1OCc1cc(Cl)c(CON2C(N)=NC(N)=NC2(C)C)cc1Cl | 94 | 77 | 21
Cc1noc(-c2cccs2)c1C(=O)NCCc1cccc(Cl)c1 | 97 | 95 | 0
CCOc1ccc(-c2nonc2NC(=O)c2ccccc2F)cc1OCC | 90 | 100 | 0
COc1ccc2nc(C)cc(NCc3ccc4ccccc4c3)c2c1.Cl | 100 | 75 | 21
O=C(Nc1ccc(F)cc1)N1CCCN(c2ccnc3cc(Cl)ccc23)CC1.O=C(O)C(F)(F)F | 97 | 16 | 7
N#Cc1ccc(C(=O)Nc2ccc(-c3cccc(CN4CCCC4)c3)cc2)cc1.O=C(O)C(F)(F)F | 89 | 1 | 17
O=C(/C=C/c1ccc(Cl)c(Cl)c1)NCCCCCN1CCCC(C(=O)Nc2ccc(F)c(Cl)c2)C1 (stereo not drawn) | 99 | 2 | 28
N#Cc1ccc(N(CCNS(=O)(=O)c2cc(Br)c(Cl)s2)Cc2ccccc2C(F)(F)F)cc1C(F)(F)F | 92 | 57 | 3
CCOc1cc(C(=O)NCc2cc(Cl)cc(Cl)c2)ccc1-c1nc2cc(Cl)ccc2[nH]1 | 100 | 5 | 1
O=C(O)C(F)(F)F.OCC1CCCCN1Cc1cccc(-c2cccc(-c3nc4ccccc4[nH]3)c2)c1 (stereo not drawn) | 95 | 4 | 24
O=C(NCc1ccco1)c1ccc(S(=O)(=O)c2ccc(Cl)cc2)cc1 | 97 | 95 | 6

Structure (SMILES) | Inhibition (Plasmodium falciparum [1]) [%] | Inhibition (Plasmodium falciparum [2]) [%] | Inhibition (HepG2) [%]
CCNc1cc(C(=O)N[C@@H](Cc2ccccc2)[C@H](O)CNC23CCC(CC2)CC3)cc(N2CCCCS2(=O)=O)c1.Cl | 99 | 98 | 10
CS(=O)(=O)Cc1ccc(Nc2nccc(-c3c(-c4cccc(NC(=O)c5c(F)cccc5F)c4)nn4ccccc34)n2)cc1 | 99 | 75 | 78
O=C(NCCc1ccccc1)N(Cc1ccccc1-c1cccc(CNCc2ccc3c(c2)OCO3)c1)C1CCN(Cc2ccccc2)CC1.O=C(O)C(F)(F)F | 93 | 77 | 29
O=C(NC1CCCCN(Cc2ccccc2O)C1)c1cccc(Cl)c1.O=C(O)C(F)(F)F (stereo not drawn) | 86 | 30 | 15
CN(Cc1cccc(C#N)c1)C1CCN(c2cc(NC(=O)c3ccc(F)cc3)ccn2)CC1.O=C(O)C(F)(F)F | 97 | 23 | 4
CC[C@H](N/C(=N\c1ccc(-c2ccccc2)cc1)Nc1ccc(C#N)cc1O)c1ccccc1 | 99 | 97 | 0
COc1ccc2nccc([C@@H](O)CN3CCC(NC(=O)/C=C/c4ccc5[nH]c(=O)ccc5c4)CC3)c2c1 | 96 | 83 | 2
Fc1cccc(-c2ccc3c(c2)CC(NCc2c[nH]c4cnccc24)C3)c1 (stereo not drawn) | 100 | 68 | 24
Cc1nc(-c2nc(NCCc3c(C)noc3C)ncc2-c2ccsc2)sc1C | 87 | 85 | 12
CCN(CCCN1CCCCC1)c1cc(C)nc(Nc2cc(Br)ccc2C)n1.O=C(O)C(F)(F)F | 98 | 39 | 32
C=CCOC(=O)N1CCC(CNCc2cccc(-c3ccc(-c4nc5cccc(C)c5[nH]4)cc3)c2)C1.O=C(O)C(F)(F)F (stereo not drawn) | 100 | 82 | 24
Cc1ncccc1-c1cccc2c(NC(=O)Nc3ccc4nccc(N5CCN(C)CC5)c4c3)cccc12.Cl | 100 | 96 | 19
Clc1ccc2c(NN=Cc3cccs3)ccnc2c1 | 100 | 96 | 0
COc1ccc2c(c1)CC(C)(C)NC2CCCCCCCCC1NC(C)(C)Cc2cc(OC)ccc21.O=C(O)C(=O)O (stereo not drawn) | 98 | 62 | 42
CCCCOC(=O)C1=C(C)NC2=C(C(=O)CC(c3ccc(OC)c(OC)c3)C2)C1c1ccc(O)cc1 (stereo not drawn) | 90 | 75 | 0
CCCCCCN1CCC(NCc2ccc(OCCN3CCCC3)cc2)CC1.O=C(O)C(F)(F)F | 100 | 93 | 23
Cc1cc2nc(-c3ccc(/C=C/C(=O)NCCc4ccccc4)cc3)[nH]c2cc1C | 98 | 13 | 3
COc1cc2c(cc1OC)C(C(=O)c1ccccc1)=NCC2.Cl | 85 | 62 | 19
COC(=O)c1ccc(Nc2nccc(Nc3ccc(Oc4ccccc4)cc3)n2)cc1.Cl | 93 | 15 | 0
